In ChEMBL document CHEMBL3988442, “University of Dundee, Small-Polar-MMV Screening Library” (2021):

Target: T1, Aspartate--tRNA(Asp/Asn) ligase (Mycobacterium tuberculosis (strain ATCC 25618 / H37Rv)) (UniProt P9WFW3)
T1 sequence (whole entry): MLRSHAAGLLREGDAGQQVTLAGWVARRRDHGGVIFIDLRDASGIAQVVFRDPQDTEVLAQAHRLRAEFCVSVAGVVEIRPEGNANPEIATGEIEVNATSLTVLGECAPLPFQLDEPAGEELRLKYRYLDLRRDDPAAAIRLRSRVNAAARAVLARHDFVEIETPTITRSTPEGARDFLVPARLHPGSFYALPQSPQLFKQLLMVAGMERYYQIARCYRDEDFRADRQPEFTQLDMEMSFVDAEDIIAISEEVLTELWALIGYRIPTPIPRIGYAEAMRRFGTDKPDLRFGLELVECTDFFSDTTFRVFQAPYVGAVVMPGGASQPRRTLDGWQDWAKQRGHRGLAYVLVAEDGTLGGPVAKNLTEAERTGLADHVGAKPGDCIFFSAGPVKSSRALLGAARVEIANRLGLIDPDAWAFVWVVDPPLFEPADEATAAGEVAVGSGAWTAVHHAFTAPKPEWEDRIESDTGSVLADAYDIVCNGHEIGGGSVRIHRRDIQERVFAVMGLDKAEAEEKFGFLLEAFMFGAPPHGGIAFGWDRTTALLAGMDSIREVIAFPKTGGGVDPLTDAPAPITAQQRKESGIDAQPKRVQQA
Test: Assay for Asp RNA synthetase-1 from Mycobacterium tuberculosis
Assay type: functional
Set-up: scale not given: in the data most compounds retested in dose-response had high values
Details: 30 µM

Going from `COCCN1C[C@@H]2CN(Cc3cccc(F)c3)CCC[C@]2(C(=O)O)C1` to `Cc1cnn(C2CCCN(C(=O)CCCOc3cccc(F)c3)C2)c1` (stereo not given), the Percent Effect falls from 6.95% to -4.03%.

Compared with `CC(C)c1cc(N2CCC(CCC(=O)NC3CC3)CC2)n2nccc2n1`, `O=C(NCc1cc(=O)n2c(n1)CN(CC1CCOC1)CCC2)C1CC1` (stereo not given) is lower in Percent Effect: 0.32% for the first, -1% for the second.

Compared with `CN(C)C(=O)CN1CCC2(CCN(Cc3nccs3)CC2)C1=O`, `CCc1nc(CN2CCCN(C(=O)c3cn[nH]c3CC)CC2)cs1` is lower in Percent Effect: 7.45% for the first, -1.54% for the second.

Going from `CC(=O)N(Cc1ncc(C)o1)C1CCN(Cc2noc(C)n2)C1` (stereo not given) to `Cc1noc(CN2CCC(c3ccnn3CCO)CC2)n1`, the Percent Effect falls from 5.42% to -2.2%.

Compared with `Cc1cccc(CN2CCc3ncnc(N4CCOCC4)c3CC2)n1`, `Cn1cc(-c2cnc(N3CCOCC3)nc2)cc1C(=O)NCCO` is higher in Percent Effect: -3.01% for the first, 8.57% for the second.

Compared with `CC(C)n1ncc2c1NC(=O)CSC2C(C)(C)C` (stereo not given), `CC(C)(C)c1ncc(C(=O)NCCS(N)(=O)=O)s1` is higher in Percent Effect: -2.73% for the first, -1.74% for the second.

First: CC(NC(=O)NCC1(c2ccccc2)CCC1)c1nncn1C (stereo not given)
Second: Cn1ccnc1CNC(=O)N(CCCO)C1CCCc2ccccc21 (stereo not given)
The Percent Effect of the first is lower: 0.759% for the first, 0.809% for the second.

First: COCc1ccccc1C(=O)NCCCN1CCCC1C(=O)N(C)C (stereo not given)
Second: CCN1CCN(C(=O)c2cc(C(=O)OC)nn2-c2ccccc2)CC1
The Percent Effect of the first is higher: 5.84% for the first, 2.94% for the second.

Compared with `CCCn1nc2c(cc1=O)CN(CCCN1CCCC1=O)CC2`, `CN1CCN(C[C@@H]2CN(C(=O)c3ccccc3C#N)C[C@@H]2CO)CC1` is lower in Percent Effect: 10.1% for the first, -1.09% for the second.

Compared with `Cn1nccc1C(=O)N1CCOC(Cc2cccnc2)C1` (stereo not given), `Cc1ncsc1C(=O)N(Cc1cccnc1)C1CC1` is lower in Percent Effect: -0.485% for the first, -0.522% for the second.

Compared with `O=C(NCc1cnc2n1CCN(c1ncc(F)cn1)CC2)C1CCC1`, `O=C(Nc1cccnc1)[C@H]1CO[C@H]2CCN(c3ncc(F)cn3)C[C@H]2C1` is higher in Percent Effect: -2.16% for the first, 0.524% for the second.

Compared with `CC(C)Cc1noc(CN2CCN(CCO)CC2)n1`, `CCn1ccnc1CN1CCN(Cc2ccc(C#N)cc2)CC1` is higher in Percent Effect: -3.95% for the first, -0.278% for the second.

Compared with `COCc1noc(C2(c3ccc(OC)cc3)CCOCC2)n1`, `COCCC(=O)N1CCC2(COCc3cnc(N4CCOCC4)nc32)C1` (stereo not given) is higher in Percent Effect: -1.75% for the first, 1.66% for the second.

Going from `Cc1cc(C)n(C2CN(CC(O)c3ccc4c(c3)OCO4)C2)n1` (stereo not given) to `O=C(Cc1ccc2c(c1)OCO2)N1CCCN(c2ccccc2)CC1`, the Percent Effect rises from -5.92% to 3.17%.

Going from `Cc1nccc(CNC(=O)NCCOc2ccc(F)c(F)c2)n1` to `CC(C)C(=O)NCCNc1nccc(-c2cc(C(=O)O)ccn2)n1`, the Percent Effect rises from -2.26% to 0.977%.

Going from `CC(C)Oc1cccc(C(=O)C2CCCN(C(=O)c3ncn[nH]3)C2)c1` (stereo not given) to `Cc1cc(C2CCCN(CCc3ccccn3)C2)n[nH]1` (stereo not given), the Percent Effect falls from 0.948% to -5.34%.

Compared with `Cc1cc(CNC(=O)N2CCN(c3nc(C)c(C)s3)CC2)no1`, `Cc1ccc2c(c1)C1(CC2)CCN(c2nncs2)CC1` is higher in Percent Effect: -1.96% for the first, 1.71% for the second.

First: O=C(NCCO)Nc1cccc(Cl)c1SC(F)F
Second: Cc1cccc(C(=O)N2CCN(S(C)(=O)=O)[C@@H](C)C2)c1C
The Percent Effect of the first is higher: 0.334% for the first, -3.1% for the second.

First: Cn1ncc2c(=O)[nH]c(CN(Cc3ccco3)C3CCCC3)nc21
Second: Cc1nc(-c2nnc[nH]2)sc1C(=O)N(Cc1cccnc1)C1CC1
The Percent Effect of the first is lower: -7.5% for the first, -2.72% for the second.

Compared with `CCc1ccc(OCC(O)CN2CCC(O)CC2)cc1` (stereo not given), `CNc1oc(-c2ccc(OC)c(S(=O)(=O)N3CCCCC3)c2)nc1C#N` is lower in Percent Effect: 3.31% for the first, -1.39% for the second.
